Measurements as given in PubChem BioAssay AID765 (NMMLSC, 2007).

Target: N-formyl peptide receptor 2 (Homo sapiens) (UniProt P25090)
Assay: human FPR2 ligand displacement single-point screen – cell-based, flow cytometry, single concentration (AID 765)
Conditions: FPRL1-expressing cells, fluorescent ligand binding inhibition, active compounds read high; at 5.1 µM unless noted; in the data active = inhibition above about 31%; inactive = the rest

N-formyl peptide receptor 2 (Homo sapiens), sequence (P25090 whole entry, looked up): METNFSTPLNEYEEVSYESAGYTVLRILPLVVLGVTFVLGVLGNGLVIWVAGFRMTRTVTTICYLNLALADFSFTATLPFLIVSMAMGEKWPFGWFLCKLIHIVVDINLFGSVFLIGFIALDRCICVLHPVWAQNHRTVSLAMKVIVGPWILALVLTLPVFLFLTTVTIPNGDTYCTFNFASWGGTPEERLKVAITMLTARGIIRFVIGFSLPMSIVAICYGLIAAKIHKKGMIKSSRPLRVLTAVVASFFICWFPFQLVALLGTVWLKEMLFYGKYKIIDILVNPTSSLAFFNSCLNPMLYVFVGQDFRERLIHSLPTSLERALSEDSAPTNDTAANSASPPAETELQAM

inhibition, inactive:
CCOC(=O)N1CCN(c2nc(-c3cccc(OC)c3)cc(C(F)(F)F)n2)CC1 -16.3% [at 5.4 µM], Clc1ccccc1N1CCN(c2nc(-c3ccccc3)c3cc(Br)ccc3n2)CC1 5.1% [at 4.6 µM], Cc1ccc(-c2cn3cccnc3n2)cc1NC(=O)C(C)C -3.4% [at 7.6 µM]
